Screens from PubChem.
MEKK2wt PB1 HTS: modulators of MEK5 binding to wildtype MEKK2, primary screen, biochemical, multiplex bead flow cytometry, Alexa488-MEK5; Alexa488-MEK5 binding to MEKK2 WT; actives lie on both sides; AID 1531, 2009; Mitogen-activated protein kinase kinase kinase 2 (Homo sapiens), Q9Y2U5; 290,000 compounds, 1.1% hits; binding response (% of control), % at 10 µM; in the data active = binding response below about 67% or above about 130%; inconclusive = no clear call, values can overlap the other calls; inactive = in between
DNA FID counter: compounds displacing fluorescent DNA intercalator, primary screen, artefact control for HCV NS3 helicase inhibitor project, biochemical, FID fluorescence; 290,000 compounds, 0.17% hits; AID 1845, 2009; DNA fluorescent intercalator displacement; inhibition, % at 7.9 µM; in the data active = inhibition above about 37%;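 also: 0% = vehicle and 100% = reference compound; higher means more ethidium bromide displaced from hairpin DNA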
MEKK2mut PB1 HTS: MEK5 binding signal on mutant MEKK2 PB1, primary screen, biochemical, multiplex bead flow cytometry, Alexa488-MEK5 | Alexa488-MEK5 binding to MEKK2 mutant | percent response, % at 10 µM | 290,000 compounds, 0.35% hits | AID 1530, 2009; in the data active = percent response above about 24%, passing the limit was not always enough
MEKK3 PB1 HTS: modulators of MEKK3-MEK5 PB1 binding, primary screen, biochemical, wildtype MEKK3, multiplex bead flow cytometry, Alexa488-MEK5 | Mitogen-activated protein kinase kinase kinase 3 (Homo sapiens), Q99759 | bead-based flow cytometry, Alexa488-MEK5 binding to MEKK3; actives lie on both sides; 0 = blocked by unlabeled MEK5, 100 = vehicle | binding response (% of control), % at 10 µM | 290,000 compounds, 1.4% hits;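 active = binding response more than 3 SD above or below the average of its plate-row segment, actives on both sides; inconclusive = wells at one plate position flagged as instrument error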;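 also: Alexa488 bead fluorescence after subtracting the streptavidin-only scavenger bead signal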
dFosB act: activators of delta FosB homodimer, primary screen, biochemical, fluorescence polarization, TAMRA-CDK5 oligo, single point | 340,000 compounds, 0.99% hits | purified delta FosB; percent of positive-control signal above neutral wells | activation, % at 25 µM | AID 493131, 2011;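 active = mean activation above about 17%, with every replicate also reaching it, limit read from the data, passing the limit was not always enough; inconclusive = only one of the two conditions met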
Target sequence (P13346 whole entry, looked up): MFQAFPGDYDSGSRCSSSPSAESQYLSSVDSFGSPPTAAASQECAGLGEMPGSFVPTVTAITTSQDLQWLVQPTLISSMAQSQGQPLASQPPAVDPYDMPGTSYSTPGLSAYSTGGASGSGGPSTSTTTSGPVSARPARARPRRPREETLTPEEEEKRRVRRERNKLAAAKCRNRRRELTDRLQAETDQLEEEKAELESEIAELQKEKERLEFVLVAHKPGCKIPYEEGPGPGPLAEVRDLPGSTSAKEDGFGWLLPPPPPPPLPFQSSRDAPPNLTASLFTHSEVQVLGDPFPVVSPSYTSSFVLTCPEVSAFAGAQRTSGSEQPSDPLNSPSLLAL
* hit, by the source's call; ? = inconclusive; · = no result given; [ ] = another dose, or the depositor's remark. Hits are enriched below; roughly 2.9% of the tested compounds scored in any of these assays.

SMILES	MEKK2wt PB1 HTS	DNA FID counter	MEKK2mut PB1 HTS	MEKK3 PB1 HTS	dFosB act
O=C(Cn1c(-c2ccccc2)noc1=O)NCc1ccccc1	108.0	1.1	7.0	110.0	1.7
CCOc1ccc(CC(=O)Nc2cccc(-c3ccc4nnc(C)n4n3)c2)cc1	102.0	-23.9	1.0	105.0	89.2*
O=C1/C(=C2\C(=O)N(Cc3ccc(F)cc3)c3ccccc32)SC(=S)N1CCS(=O)(=O)O	96.0	39.0*	-7.0	99.0	-1.9
CSc1ccccc1NC(=O)c1cc(-c2cccnc2)nc2ccc(Br)cc12	97.0	-2.0	1.0	101.0	27.2*
Oc1ccc(Cl)cc1C1=NNC(c2ccc(Cl)cc2)C1 (stereo unspecified)	107.0	-1.7	0.0	135.0*	-4.5
CCCCc1ccc(/C=C(\C#N)C(N)=S)s1	5.0*	3.9	5.0	108.0	-11.5
c1ccc(CSc2nnc(-c3ccco3)o2)cc1	109.0	-4.7	5.0	112.0	-10.6
COc1ccccc1C(=O)Nc1ccc2c(c1)nc1n2CCN(Cc2ccccc2)C1	85.0	-21.4	-8.0	76.0	-5.6
O/C(=C\c1nc2ccccc2nc1/C=C(\O)c1ccccc1)c1ccccc1	20.0*	5.5	9.0	81.0	2.8
COc1ccc(C(=O)c2sc(Nc3ccccc3)nc2C)cc1	135.0*	-20.3	16.0	111.0	-13.2
CCCCCCCCNS(=O)(=O)CCNCc1ccccc1OC	·	·	·	·	-4.1
CCOC(=O)c1cnc2cc(-c3ccc(Br)cc3)nn2c1C	106.0	-8.1	5.0	102.0	-0.1
COc1ccc(CN(C(=O)/C=C/c2ccco2)C2CCS(=O)(=O)C2)cc1 (stereo unspecified)	102.0	-29.9	5.0	102.0	-2.7
C(=N\NC1=Nc2cccc3cccc1c23)/c1cccnc1	11.0*	-1.4	9.0	96.0	1.2
C(=N\N1CCN(C2c3ccccc3-c3ccccc32)CC1)/c1ccncc1	103.0	8.1	3.0	105.0	-6.7
Clc1ccc(OCCOCCN2CCc3ccccc3C2)c(Cl)c1	123.0	35.2	26.0	104.0	-0.5
Cc1ccc([N+](=O)[O-])c(OCCCN2CCC(Cc3ccccc3)CC2)c1	143.0*	33.1	15.0	111.0	-4.0
Cc1ccc(S(=O)(=O)N2C(=O)C(c3ccccc3)SC2=Nc2ccccc2)cc1 (stereo unspecified)	101.0	1.2	11.0	108.0	42.7*
CC(=O)c1cccc(S(=O)(=O)N2CCC(C(=O)NC3CCCC3)CC2)c1	·	·	·	·	-15.5
CC(C)(C)OC(=O)NC1CC2CCCC(C1)N2Cc1ccccc1 (stereo unspecified)	101.0	-2.0	-4.0	100.0	-4.6
CN1C=C/C(=C\c2cc[n+](C)c3ccccc23)c2ccccc21	100.0	17.5	3.0	101.0	37.9*
Cc1cccc2sc(N(CCCN(C)C)C(=O)c3ccc(C(=O)c4ccccc4)cc3)nc12	168.0*	37.8*	33.0*	106.0	-29.4
Cn1cccc1/C=C(/C#N)C(N)=S	101.0	-8.9	-1.0	113.0	5.9
COc1cc(C2Nc3cccc4cccc(c34)N2)cc(OC)c1O	76.0	3.9	-10.0	64.0	40.6*
Cc1ccc(/C=C2/SC(=S)N(C3CCCCC3)C2=O)o1	56.0*[inhibitor]	-22.5	-22.0	86.0	-13.7
SMILES	MEKK2wt PB1 HTS	DNA FID counter	MEKK2mut PB1 HTS	MEKK3 PB1 HTS	dFosB act
Cc1ccc(NC(=O)CCn2cnc3ccccc3c2=O)c(C)c1	99.0	-0.9	-5.0	100.0	-3.4
CC[N+](CC)(CC)CCCCOc1ccc2c(c1)C(=O)c1cc(OCCCC[N+](CC)(CC)CC)ccc1-2	117.0	90.0*	19.0	107.0	55.1*
CCN(Cc1ccccc1)S(=O)(=O)c1ccc(C(=O)N(CCCN(C)C)c2nc3cc4c(cc3s2)OCCO4)cc1	·	·	·	·	42.2*
CCn1cc(C(=O)NCCN(C)C)c(=O)c2cc(F)c(N3CCN(C)CC3)cc21	103.0	56.2*	7.0	105.0	-0.9
O=C(Cn1cnc2ccccc2c1=O)Nc1nnc(C2CC2)s1	117.0	-5.3	28.0	109.0	8.3
O=C(NC(=S)N1CCOCC1)C12CC3CCC(CC(C3)C1)C2	110.0	-7.5	10.0	100.0	6.3
COc1cc(/C=C2\SC(=N)N(c3ccc(F)cc3)C2=O)ccc1O	102.0	-1.4	1.0	100.0	-13.7
COc1ccccc1NC(=S)N1CCC(NC(=O)c2ccco2)CC1	98.0	-1.7	0.0	108.0	-5.8
COc1ccc(CN(C)CC(O)COC(c2ccc(OC)cc2)c2ccc(OC)cc2)cc1 (stereo unspecified)	147.0*	31.6	9.0	107.0	-1.2
Cc1ccccc1NCC(=O)N/N=C/C(Br)=C/c1ccccc1	95.0	-4.7	0.0	101.0	-5.3
COc1ccc(C(OCC(O)CN(C)C2CCCCC2)c2ccc(OC)cc2)cc1 (stereo unspecified)	161.0*	25.5	11.0	106.0	-2.9
O=C(NCCS(=O)(=O)N1CCC2(CC1)OCCO2)c1ccc(F)cc1	·	·	·	·	-7.0
CCN(CC)c1ccc(/C=C(\C#N)c2nc(-c3cccs3)c(NC(C)=O)s2)cc1	290.0*	-13.6	517.0*	104.0	·
COc1cc2c(cc1NC(=O)CN1C(=O)NC3(CCc4ccccc43)C1=O)oc1ccccc12 (stereo unspecified)	10.0*	1.4	-4.0	112.0	-1.7
Nc1nc(CSC(=S)N2CCOCC2)nc(Nc2ccccc2)n1	101.0	-8.3	-1.0	96.0	-11.7
CC(C)CC(=O)Nc1nc2ccc(S(C)(=O)=O)cc2s1	-11.0*	11.5	1.0	98.0	-3.9
Cc1n[nH]c(C)c1S(=O)(=O)N(CC(=O)N1CCc2ccccc21)c1ccc(C(C)C)cc1	91.0	-9.2	2.0	102.0	50.1*
CN(C)c1ccc(C=c2c3ccccc3n3c2cc(-c2ccccc2)[n+]3C)cc1	·	·	·	·	100.1*
CCn1c(CNc2ccc(C(=O)O)cc2)nc2ccccc21	102.0	-5.6	5.0	101.0	-13.4
Cc1ccc(Nc2c(-c3ccccn3)nc3cc(C)ccn23)cc1	94.0	1.3	-8.0	105.0	20.5*
Nc1nc(-c2ccc(Br)s2)c(Br)s1	96.0	0.4	-1.0	98.0	1.0
